Shown are actives, neighbours in structure and some others; about 9.2% of the full set was active somewhere.
ELG1 repair inh: blocks ELG1-dependent DNA repair in HEK293T cells; HEK293T ELG1-luciferase reporter, luminescence, 16 h; DNA damage induced by 5-fluorouridine; Potency, µM (series often up to 46.1 µM), for inactives: at the top dose activity change, negative = inhibition, usual class: inhibitors; 330,000 tested, 2.3% active; AID 504467; note: % is set by controls: 0 for no effect and ±100 for the full control effect; nearly all actives have a fitted effect of over 55% in size
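Luminescence from the luciferase reporter, measured 30 min after ONE-Glo reagent at room temperature, was the read-out. Beforehand, 2,000 cells per well were exposed for 16 hr at 37 °C to 5-fluorouridine together with compound or vehicle.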
Rab9 promoter act: Rab9 promoter activation; Huh7 Rab9 promoter-luciferase reporter, luminescence, 24 h; Potency, µM (highest dose often 9.22 µM), for inactives: top-dose activation, negative = inhibition, most hits filed as activators; 320,000 tested, 2.8% active; note: % of control where 0% means no effect; nearly all actives have a fitted effect of over 60% in size
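Luciferase signal after 10 min detection reagent at ambient indicates Rab9 promoter upregulation; stably transfected Huh7 cells were treated 24 h with compound in DMSO at 37 °C, 5% CO2.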
FLuc counter: inhibits or activates purified firefly luciferase, miR-21 counter-screen. P08659. purified FLuc, Km substrates, luminescence inhibition. Potency, µM (highest dose often 57.5 µM), inactives show top-dose activity change, negative = inhibition, most hits filed as inhibitors. 360,000 tested, 6.9% active. AID 588342;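 note: plate controls were vehicle for no effect and reference inhibitor for full effect; nearly all actives have a fitted effect of over 55% in size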
Target sequence (P08659 whole entry, looked up): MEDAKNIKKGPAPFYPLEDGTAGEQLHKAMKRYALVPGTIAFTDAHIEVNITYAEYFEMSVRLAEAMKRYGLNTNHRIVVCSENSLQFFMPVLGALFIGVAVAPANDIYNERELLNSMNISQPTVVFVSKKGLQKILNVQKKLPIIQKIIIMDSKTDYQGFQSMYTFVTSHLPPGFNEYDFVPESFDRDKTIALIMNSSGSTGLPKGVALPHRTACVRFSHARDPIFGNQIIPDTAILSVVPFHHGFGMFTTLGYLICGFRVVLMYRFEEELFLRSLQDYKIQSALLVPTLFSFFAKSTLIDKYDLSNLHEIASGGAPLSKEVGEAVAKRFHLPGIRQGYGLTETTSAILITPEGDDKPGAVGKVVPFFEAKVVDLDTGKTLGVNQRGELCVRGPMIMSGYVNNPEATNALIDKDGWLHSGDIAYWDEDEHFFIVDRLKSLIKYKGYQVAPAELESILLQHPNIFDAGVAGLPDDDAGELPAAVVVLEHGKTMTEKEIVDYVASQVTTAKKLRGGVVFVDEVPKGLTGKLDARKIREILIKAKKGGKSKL
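Purified P. pyralis luciferase, 10 nM final, with Km-level 10 uM D-luciferin and 10 uM ATP in 50 mM Tris acetate pH 7.5, 10 mM Mg acetate, 0.01% Tween-20, 0.05% BSA; 6-point qHTS titration about 60 µM downward; luminescence read.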
NPC1 promoter act: activates the NPC1 promoter; Huh7 NPC1 promoter luciferase reporter, 24 h; Potency, µM (titrated, usually from 9.22 µM), inactives show at the top dose activation, hits mostly activators; 320,000 tested, 2.4% active; AID 485313; note: % of control where 0% means no effect; nearly all actives have a fitted effect of over 60% in size
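Quantitative HTS used a cell-based reporter: Huh7 cells stably bearing the NPC1 promoter upstream of luciferase were treated with compounds for 24 h, and promoter activation was read as luminescence.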
SMN2 splice enh: enhancers of SMN2 splice variant expression; HEK293 SMN2-luciferase splicing reporter, luminescence, 30-36 h; Potency, µM (doses to about 46.1 µM), for the others: top-dose activity change, positive = activation, actives largely listed as activators; 210,000 tested, 2.8% active; AID 1458; note: % of control where 0% means no effect; nearly all actives have a fitted effect of over 55% in size
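HEK293 cells carry an SMN2 […]–luciferase reporter in which exon 7 inclusion puts luciferase in frame. Cells were plated 10-12 h before compound addition, then incubated 30-36 h at 37C. ONE-Glo luminescence was read; sodium butyrate at 4.5 mM final served as control.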
ELG1 genotoxic: genotoxicity induction in ELG1-luciferase HEK293T cells; HEK293T ELG1-luciferase reporter, luminescence, 16 h; Potency, µM (titrated, usually from 46 µM), for the others: at the top dose activity change, positive = activation, actives largely listed as activators; 330,000 tested, 1.3% active; AID 504466; note: % of control where 0% means no effect; nearly all actives have a fitted effect of over 60% in size
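Screening used a luciferase reporter fused to human ELG1 in HEK293T cells. Luminescence was read on a CCD plate imager after 16 hr exposure and 30 min ONE-Glo incubation.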
An asterisk follows results filed as active; ? = inconclusive; . = not tested or not shown. Calls come from the whole dose curve; as a rule, active = well fitted curve in the direction sought with a large enough effect; inconclusive = small, poorly fitted or top-dose-only effect, or another doubt; inactive = no such curve, though single readings can be large; an effect the other way counts as inactive or inconclusive. Potency is the fitted concentration of half-maximal effect.

SMILES	ELG1 repair inh	Rab9 promoter act	FLuc counter	NPC1 promoter act	SMN2 splice enh	ELG1 genotoxic
Nc1ccc(S(=O)(=O)NNC(=O)C(=O)NNc2ccccc2)cc1	17%	-6%	1%	0%	-40%	11%
COc1ccc(/C=N/Nc2cc(C)nc3ccc(OC)cc23)c(OC)c1	?	3%	21µM*	-2%	.	18%
CCCc1cc(=O)[nH]c(SCc2cc(C(=O)OC)c(C)o2)n1	9%	-2%	-1%	1%	-3%	2%
COc1ccc(CCC(=O)OCC(=O)Nc2sccc2C#N)cc1	?	.	.	.	.	-1%
c1ccc2c(-c3nc(-c4ccncc4)no3)cccc2c1	?	?	11µM*	?	?	?
Nc1c(Cl)c(Cl)nc(C(=O)OCC(=O)NC2CCCCC2)c1Cl	4%	8%	-7%	7%	.	3%
CN(C)c1ccc(/C=N/NC(=O)CN2CCN(c3ccc(F)cc3)CC2)cc1	-5%	-9%	-2%	1%	-3%	5%
O/N=C\c1ccc(-c2ccccc2)o1	?	24%	13µM*	22%	13µM*	15%
CCOc1ccccc1NC(=O)Cn1c(=O)oc2cc(S(=O)(=O)NCc3ccccc3)ccc21	.	.	-16%	.	.	.
COc1ccc(C(=O)N=c2sccn2C)cc1	?	?	17µM*	?	?	?
CCCCSC(=O)Nc1ccccc1	?	7%	17µM*	-1%	7%	?
Nc1ccc(-c2ncc(-c3ccccc3)o2)cc1	?	-33%	1.5µM*	-17%	.	?
Cc1ccc(NC(=O)c2oc3ccc(S(=O)(=O)N4CCCCC4)cc3c2C)c(C)c1	.	.	1%	.	.	.
CCOc1ccccc1NC(=O)C1CCCCN1S(=O)(=O)c1ccccc1 (centres undefined)	21µM*	-5%	.	0%	.	-5%
CCOc1cc(/C=N/Nc2nc3ccccc3[nH]2)cc(Br)c1OCC(=O)N(C)C	23µM*	0%	24µM*	0%	-82%	-15%
CC1(C(=O)OCC(=O)Nc2ccccc2)CC1(Cl)Cl (centres undefined)	?	?	17µM*	?	-11%	13%
Cc1cc(SCC(=O)c2ccc(Cl)cc2)nc(=O)[nH]1	?	1.6µM*	4.8µM*	1.3µM*	.	?
COc1ccccc1NC(=O)C(=O)NCCCN1CCCC1=O	?	23%	-15%	11%	.	5%
CC(=O)Nc1cccc(-n2nnc(SCC(=O)c3ccccc3)n2)c1	?	3.2µM*	17µM*	2.8µM*	.	?
O=C(Nc1ccnn1C1CCN(Cc2cc(Cl)ccc2O)CC1)C1CC1	-5%	0%	-8%	1%	.	-5%
Cc1cc(-c2nnc(SCC(=O)Nc3ccc(C)c(C)c3)n2N)n[nH]1	23%	6%	11µM*	18%	.	1%
O=C(Nc1ccc(S(=O)(=O)N2CCCCCC2)cc1)c1cc(=O)c2ccccc2o1	.	.	3%	.	14%	.
COc1cccc(C(=O)Nc2nc(-c3ccncc3)cs2)c1	7%	14%	-11%	3%	-57%	1%
Cc1cc(NC(=O)C(C)SCC(=O)N(C)Cc2c(F)cccc2Cl)no1 (centres undefined)	-17%	.	.	.	.	0%
CCOC(=O)CSc1nnc(-c2ccccc2)o1	20%	0%	?	-2%	-7%	2%
SMILES	ELG1 repair inh	Rab9 promoter act	FLuc counter	NPC1 promoter act	SMN2 splice enh	ELG1 genotoxic
Cc1ccc(/C(N)=N/OC(=O)CCC2CCCCC2)cc1	?	18%	19µM*	11%	16%	9%
O=C(CCl)Nc1ccc2c(c1)OCO2	8%	-10%	-7%	-10%	-59%	-10%
O=C(O)CCC/C=C\C[C@@H]1C(/C=C/[C@@H](O)COc2cccc(C(F)(F)F)c2)[C@@H](O)C[C@@H]1O (some centres undefined)	.	.	.	.	3%	.
Cc1ccc(NC(=O)c2cc3ccccc3cc2O)cc1	?	2.8µM*	1.1µM*	2µM*	.	?
CC(C)c1ccc(/C=c2\sc3nc(-c4ccncc4)nn3c2=O)cc1	?	17%	2.4µM*	20%	7%	4%
CCc1ccc(NC(=O)C(=O)NNC(=O)COc2cccc(OC)c2)cc1	-4%	0%	?	-5%	15%	-3%
CC1=C(C(=O)OCc2ccccc2)C(c2ccc([N+](=O)[O-])cc2)NC(=O)N1 (centres undefined)	?	3%	-1%	3%	.	-5%
COc1ccc(CCNC(=O)CSCC(=O)Nc2cc(S(C)(=O)=O)ccc2Cl)cc1	0%	.	.	.	.	0%
CC(=C/c1ccccc1)/C=N/NC(=O)c1ccc2nc[nH]c2c1	?	20%	5.4µM*	16%	?	10%
Cc1ccsc1CCNC(=O)C1CCC(=O)N(CCc2cccc(F)c2)C1 (centres undefined)	?	2.5µM*	21µM*	2.8µM*	.	?
Nn1c(SCC(=O)Nc2ccccc2Br)nnc1-c1ccco1	1%	-1%	1%	-2%	.	-1%
COc1cccc(/C=N/Nc2cc(N3CCOCC3)ncn2)c1O	12µM*	-36%	8.5µM*	-31%	.	?
CC1(C)CC(=O)C(C=NCCN2CCNCC2)=C(O)C1	-5%	-16%	2%	-3%	-4%	-5%
CN1CCN(C(=O)C2=C[C@H](c3csc4ccccc34)C[C@H](OCCCCO)O2)CC1	0%	0%	2%	2%	.	6%
Cc1ccc(OCC(=O)Nc2cccc(S(=O)(=O)N3CCCCCC3)c2)c([N+](=O)[O-])n1	?	-1%	-15%	-7%	-42%	-8%
Cn1ccnc1SCc1cn2ccccc2n1	?	3.2µM*	17µM*	3.2µM*	?	?
